From PubChem BioAssay (NCI) come the findings set out here.

Each structure is given as a SMILES string. Several values for one entry are separate records, joined by “and”; a condition that tells them apart may be missing. Equal values may be shown once. About 83,000 compounds went through this panel and 20% of them were active in at least one assay; those are over-represented in the sample as a whole.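 Negative percent growth values reflect cell death: -40 means 40% of the cells present at the start died, and -100 means all died.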 Activity calls are given as the source filed them. Rule for the calls: active = growth percent below 10; inactive = the rest.

Test systems include OVCAR-8 ovarian; OVCAR-4 ovarian; SK-OV-3 ovarian; IGROV1 ovarian; OVCAR-3 ovarian; HS 578T breast; NCI/ADR-RES ovarian; T-47D breast; SW-620 colon; MCF7 breast; HCT-116 colon; HCC-2998 colon; KM12 colon; RPMI-8226 leukemia; OVCAR-5 ovarian.
Assay in all cases: NCI-60 one-dose screen, 48 h (100 = growth as untreated, 0 = no growth, -100 = all killed)
The next assay concerns SR leukemia. Conditions: 10 µM unless noted.
The test system of the next assay is BT-549 breast. Conditions: 10 µM unless noted.
A further assay deals with MDA-MB-435 melanoma. Conditions: 10 µM unless noted.

For `CC(C)(C)c1ccc(O)c(CNC2CCCCC2)c1`, the growth in the assay on SR leukemia was 80% (inactive) and 83.5% (inactive); in the assay with OVCAR-8 ovarian (10 µM unless noted) it was 101% (inactive) and 88.9% (inactive); with OVCAR-4 ovarian (10 µM unless noted), 82.8% (inactive); in the assay on SK-OV-3 ovarian (10 µM unless noted), 108% (inactive) and 97.8% (inactive); with IGROV1 ovarian (10 µM unless noted), 97.7% (inactive) and 92% (inactive); with OVCAR-3 ovarian (10 µM unless noted) it was 111% (inactive) and 92.8% (inactive). Moreover, the growth is 89.2% (inactive) and 89.9% (inactive) with HS 578T breast (10 µM unless noted); 98.5% (inactive) in the assay with NCI/ADR-RES ovarian (10 µM unless noted); 112% (inactive) and 75.9% (inactive) in the assay on T-47D breast (10 µM unless noted); 85.1% (inactive) in the assay on BT-549 breast; 97.9% (inactive) and 96.6% (inactive) in the assay with MDA-MB-435 melanoma; 101% (inactive) and 98.5% (inactive) with SW-620 colon (10 µM unless noted). In addition, the growth with MCF7 breast (10 µM unless noted) is 93% (inactive) and 93.8% (inactive); in the assay with HCT-116 colon (10 µM unless noted) it was 86.7% (inactive) and 88.3% (inactive); in the assay on HCC-2998 colon (10 µM unless noted), 52.7% (inactive) and 104% (inactive); in the assay with KM12 colon (10 µM unless noted), 105% (inactive) and 92.2% (inactive).

In the case of `CC(=O)NC(Cc1ccccc1)C(=O)Oc1ccc2ccccc2c1` (configuration not stated), the growth with RPMI-8226 leukemia (10 µM unless noted) was 90.2% (inactive); in the assay with OVCAR-8 ovarian (10 µM unless noted), 103% (inactive) and 105% (inactive); in the assay with OVCAR-5 ovarian (10 µM unless noted), 108% (inactive) and 93% (inactive); in the assay on OVCAR-4 ovarian (10 µM unless noted) it was 101% (inactive) and 97.6% (inactive); in the assay on SK-OV-3 ovarian (10 µM unless noted), 91.5% (inactive); in the assay on IGROV1 ovarian (10 µM unless noted), 135% (inactive) and 111% (inactive). Also, the growth in the assay with OVCAR-3 ovarian (10 µM unless noted) is 122% (inactive) and 100% (inactive); in the assay on NCI/ADR-RES ovarian (10 µM unless noted), 98.4% (inactive) and 105% (inactive); in the assay with T-47D breast (10 µM unless noted), 99.3% (inactive) and 108% (inactive); in the assay on BT-549 breast it was 110% (inactive); with MDA-MB-435 melanoma, 119% (inactive) and 107% (inactive); with SW-620 colon (10 µM unless noted), 107% (inactive) and 96.7% (inactive). The growth in the assay on MCF7 breast (10 µM unless noted) is 113% (inactive) and 97.8% (inactive); with HCT-116 colon (10 µM unless noted), 113% (inactive) and 114% (inactive); in the assay with HCC-2998 colon (10 µM unless noted), 105% (inactive) and 97% (inactive); in the assay with KM12 colon (10 µM unless noted), 103% (inactive) and 94.8% (inactive).

As for `CCOc1ccc2cc(-c3nn(CC4CCN(C)CC4)c4ncnc(N)c34)ccc2c1`, the growth was 75.9% (inactive) and 2.42% (active) in the assay on RPMI-8226 leukemia (10 µM unless noted); 94.4% (inactive) and 65.2% (inactive) in the assay on OVCAR-8 ovarian (10 µM unless noted); 88.4% (inactive) and 80.8% (inactive) in the assay on OVCAR-5 ovarian (10 µM unless noted); 91.4% (inactive) and 70.5% (inactive) in the assay with OVCAR-4 ovarian (10 µM unless noted); 83.1% (inactive) and 85.2% (inactive) with SK-OV-3 ovarian (10 µM unless noted); 81.5% (inactive) and 61.3% (inactive) with IGROV1 ovarian (10 µM unless noted). Besides, the growth is 97.8% (inactive) and 59.3% (inactive) in the assay on OVCAR-3 ovarian (10 µM unless noted); 79.3% (inactive) and 35.8% (inactive) in the assay on HS 578T breast (10 µM unless noted); 93.7% (inactive) and 63.1% (inactive) in the assay on NCI/ADR-RES ovarian (10 µM unless noted); 68.5% (inactive) and 54.7% (inactive) in the assay with T-47D breast (10 µM unless noted); 71.6% (inactive) and 45.7% (inactive) in the assay with BT-549 breast; 95.4% (inactive) and 15.9% (inactive) with MDA-MB-435 melanoma. The growth is 91% (inactive) and 65.6% (inactive) in the assay on SW-620 colon (10 µM unless noted); 85.7% (inactive) and 55.5% (inactive) in the assay with MCF7 breast (10 µM unless noted); 63.2% (inactive) and 24.4% (inactive) with HCT-116 colon (10 µM unless noted); 102% (inactive) and 54.5% (inactive) with HCC-2998 colon (10 µM unless noted); 89.4% (inactive) and 66.5% (inactive) in the assay with KM12 colon (10 µM unless noted).

Take `CNC(=O)c1cc(Oc2ccc(CC(=O)Nc3cc(C(C)(C)C)nn3C)cc2)ccn1`: the growth in the assay with RPMI-8226 leukemia (1 µM) is 46.2% (inactive); in the assay on RPMI-8226 leukemia (10 µM), 62.6% (inactive); in the assay on OVCAR-8 ovarian (1 µM), 72.5% (inactive); in the assay on OVCAR-8 ovarian (10 µM), 71.8% (inactive); with OVCAR-8 ovarian (30 µM), 70.6% (inactive); in the assay on OVCAR-5 ovarian (1 µM) it was 104% (inactive). Besides, the growth in the assay on OVCAR-5 ovarian (10 µM) was 116% (inactive); in the assay on OVCAR-5 ovarian (30 µM) it was 98.9% (inactive); with OVCAR-4 ovarian (1 µM) it was 58.7% (inactive); with OVCAR-4 ovarian (10 µM) it was 44.7% (inactive); in the assay on OVCAR-4 ovarian (30 µM) it was 83.4% (inactive); with SK-OV-3 ovarian (10 µM), 71.8% (inactive). For the same compound, the growth in the assay on SK-OV-3 ovarian (30 µM) is 94.4% (inactive); in the assay with IGROV1 ovarian (1 µM), 75.1% (inactive); in the assay on IGROV1 ovarian (10 µM) it was 85.6% (inactive); in the assay on IGROV1 ovarian (30 µM), 90.5% (inactive); in the assay with OVCAR-3 ovarian (1 µM), 81.9% (inactive); in the assay on OVCAR-3 ovarian (10 µM), 69.6% (inactive). For the same compound, the growth in the assay with OVCAR-3 ovarian (30 µM) is 109% (inactive); in the assay with HS 578T breast (1 µM), 81.4% (inactive); in the assay on HS 578T breast (10 µM) it was 65.4% (inactive); in the assay with HS 578T breast (30 µM), 83.5% (inactive); in the assay on NCI/ADR-RES ovarian (1 µM), 85.3% (inactive); in the assay on NCI/ADR-RES ovarian (10 µM), 76% (inactive). The growth in the assay with NCI/ADR-RES ovarian (30 µM) was 53.7% (inactive); with T-47D breast (1 µM) it was 57.4% (inactive); in the assay on T-47D breast (10 µM), 44.7% (inactive); with T-47D breast (30 µM), 51.7% (inactive); in the assay on SW-620 colon (1 µM) it was 106% (inactive); in the assay with SW-620 colon (10 µM), 87.2% (inactive). In addition, the growth is 97.8% (inactive) in the assay on SW-620 colon (30 µM); 61.4% (inactive) in the assay on MCF7 breast (1 µM); 53.5% (inactive) in the assay on MCF7 breast (10 µM); 44.4% (inactive) in the assay with MCF7 breast (30 µM); 65% (inactive) in the assay with HCT-116 colon (1 µM); 33.9% (inactive) with HCT-116 colon (10 µM). Also, the growth in the assay on HCT-116 colon (30 µM) was 47.4% (inactive); in the assay on HCC-2998 colon (1 µM), 107% (inactive); with HCC-2998 colon (10 µM) it was 75.3% (inactive); with HCC-2998 colon (30 µM), 101% (inactive); with KM12 colon (1 µM), 88.4% (inactive); in the assay on KM12 colon (10 µM), 58.5% (inactive). The growth in the assay with KM12 colon (30 µM) is 64.6% (inactive).
